From PubChem
BAZ2B block: qHTS Assay for Inhibitors of BAZ2B | AID 504333, 2011 | AlphaScreen BAZ2B-H3K14Ac peptide displacement | hit rate 4.4% among 360,000 | Potency, µM (series often up to 114 µM), actives largely listed as inhibitors | Bromodomain adjacent to zinc finger domain protein 2B (Homo sapiens), Q9UIF8; further: nearly all actives have a fitted effect of over 60% in size
Target sequence (Q9UIF8 whole entry, looked up, the tested form may be a part): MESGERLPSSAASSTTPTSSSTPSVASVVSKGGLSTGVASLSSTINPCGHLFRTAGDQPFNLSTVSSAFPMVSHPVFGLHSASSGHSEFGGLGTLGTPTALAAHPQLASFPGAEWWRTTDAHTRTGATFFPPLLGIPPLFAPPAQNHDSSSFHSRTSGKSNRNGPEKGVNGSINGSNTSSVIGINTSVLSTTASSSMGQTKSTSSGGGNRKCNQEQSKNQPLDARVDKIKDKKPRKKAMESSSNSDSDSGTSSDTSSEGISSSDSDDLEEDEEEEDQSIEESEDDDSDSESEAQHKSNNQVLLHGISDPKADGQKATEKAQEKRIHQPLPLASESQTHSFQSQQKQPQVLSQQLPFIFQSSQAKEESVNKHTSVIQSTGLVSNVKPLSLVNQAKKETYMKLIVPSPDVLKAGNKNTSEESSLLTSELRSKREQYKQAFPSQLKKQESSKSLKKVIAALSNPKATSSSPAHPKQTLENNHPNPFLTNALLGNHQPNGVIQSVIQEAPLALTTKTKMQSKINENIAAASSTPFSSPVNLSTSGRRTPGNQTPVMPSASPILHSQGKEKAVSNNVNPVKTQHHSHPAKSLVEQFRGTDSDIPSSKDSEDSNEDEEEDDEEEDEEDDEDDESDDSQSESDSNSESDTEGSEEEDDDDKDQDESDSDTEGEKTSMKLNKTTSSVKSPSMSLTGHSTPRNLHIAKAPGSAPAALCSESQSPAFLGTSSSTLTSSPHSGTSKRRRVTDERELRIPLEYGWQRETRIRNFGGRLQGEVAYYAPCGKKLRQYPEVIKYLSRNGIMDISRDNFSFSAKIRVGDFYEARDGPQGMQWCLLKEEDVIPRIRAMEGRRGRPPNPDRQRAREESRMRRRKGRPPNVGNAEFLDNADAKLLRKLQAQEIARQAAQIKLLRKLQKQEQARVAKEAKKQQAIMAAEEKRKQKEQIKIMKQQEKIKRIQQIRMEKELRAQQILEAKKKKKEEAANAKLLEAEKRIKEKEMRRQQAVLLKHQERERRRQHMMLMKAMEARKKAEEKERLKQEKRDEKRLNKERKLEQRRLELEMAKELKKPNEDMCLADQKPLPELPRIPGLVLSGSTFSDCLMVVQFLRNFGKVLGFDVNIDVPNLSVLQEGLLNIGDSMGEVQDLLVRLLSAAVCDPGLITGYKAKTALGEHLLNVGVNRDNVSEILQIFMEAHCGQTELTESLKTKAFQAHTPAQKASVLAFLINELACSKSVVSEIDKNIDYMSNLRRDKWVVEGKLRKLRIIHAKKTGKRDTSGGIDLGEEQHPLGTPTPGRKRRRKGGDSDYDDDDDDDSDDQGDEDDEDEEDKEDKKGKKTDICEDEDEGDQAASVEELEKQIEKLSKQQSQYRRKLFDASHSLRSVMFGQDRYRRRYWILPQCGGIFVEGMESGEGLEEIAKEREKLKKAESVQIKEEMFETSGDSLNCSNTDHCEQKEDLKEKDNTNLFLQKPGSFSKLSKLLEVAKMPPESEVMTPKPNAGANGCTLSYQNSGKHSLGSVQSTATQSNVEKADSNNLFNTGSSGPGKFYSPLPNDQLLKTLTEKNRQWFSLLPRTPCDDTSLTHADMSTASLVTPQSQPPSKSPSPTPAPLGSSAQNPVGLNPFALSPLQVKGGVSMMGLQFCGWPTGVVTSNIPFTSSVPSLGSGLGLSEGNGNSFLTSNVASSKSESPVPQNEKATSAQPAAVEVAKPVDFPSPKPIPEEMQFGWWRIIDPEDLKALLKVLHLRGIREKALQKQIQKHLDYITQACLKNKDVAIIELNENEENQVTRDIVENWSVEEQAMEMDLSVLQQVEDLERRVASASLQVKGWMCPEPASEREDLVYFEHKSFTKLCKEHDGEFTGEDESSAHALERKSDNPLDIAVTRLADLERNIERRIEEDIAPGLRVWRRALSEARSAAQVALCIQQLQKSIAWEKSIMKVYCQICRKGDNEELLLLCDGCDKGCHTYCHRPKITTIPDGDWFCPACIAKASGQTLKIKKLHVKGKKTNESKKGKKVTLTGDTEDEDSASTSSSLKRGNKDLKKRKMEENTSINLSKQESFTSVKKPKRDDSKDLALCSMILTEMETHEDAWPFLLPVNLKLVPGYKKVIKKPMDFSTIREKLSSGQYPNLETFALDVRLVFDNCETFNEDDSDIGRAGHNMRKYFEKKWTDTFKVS
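AlphaScreen displacement: compounds (up to 110uM) incubated 30 min at room temperature with a preformed 50 nM BAZ2B/50 nM biotinylated H3K14Ac peptide complex in PBS pH 7.4 with Tween-20. Donor and acceptor beads at 10 ug/mL final added, 20 min light-protected before reading.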
JMJD2A Tudor inh: qHTS Assay for Inhibitors of JMJD2A-Tudor Domain; AlphaScreen JMJD2A-Tudor / H3K4me3 peptide binding; Potency, µM (doses to about 114 µM), actives largely listed as inhibitors; hit rate 4.4% among 390,000; AID 504339, 2011; further: nearly all actives have a fitted effect of over 50% in size
L3MBTL1 inh: qHTS Assay for the Inhibitors of L3MBTL1; AlphaScreen L3MBTL1–H3K9me1 peptide binding; Potency, µM (titrated, usually from 57.1 µM), hits mostly inhibitors; hit rate 0.66% among 230,000; further: nearly all actives have a fitted effect of over 60% in size
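Displacement of a biotinylated histone H3(1-15) peptide monomethylated at Lys9 (75 nM) from L3MBTL1 (50 nM) was measured by AlphaScreen after a 30 min room-temperature compound incubation; cefsulodin titration served as intraplate control.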
HP1b chromo inh: HTS for Inhibitors of HP1-beta Chromodomain Interactions with Methylated Histone Tails; Chromobox protein homolog 1 (Homo sapiens), P83916; AlphaScreen HP1-beta / biotin-H3K9me3 peptide binding; Potency, µM (top dose mostly 114 µM), actives largely listed as inhibitors; hit rate 0.56% among 390,000; AID 540317, 2011; further: nearly all actives have a fitted effect of over 70% in size
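AlphaScreen: HP1-beta (50 nM) preformed 30 min with biotin-H3(1-18)K9me3 peptide (50 nM) in PBS pH 7.4, 0.01% Tween-20. Compound added for 30 min at RT, then streptavidin donor/nickel chelate acceptor beads (10 ug/mL) for 30 min.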
G9a inh: qHTS Assay for Inhibitors of Histone Lysine Methyltransferase G9a; G9a H3K9 monomethylation, AlphaScreen, 2 h; AID 504332, 2011; Histone-lysine N-methyltransferase EHMT2 (Homo sapiens), Q96KQ7; hit rate 8.8% among 350,000; Potency, µM (highest dose often 102 µM), actives largely listed as inhibitors; further: nearly all actives have a fitted effect of over 75% in size
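Using a bead-based AlphaScreen, monomethylated H3K9 product from 2 h room-temperature reactions (G9a 20 nM, peptide 500 nM, SAM 20 uM) was detected with 0.5 ug/mL rabbit anti-H3K9me1 antibody.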
A number is an active result; – = inactive; ? = inconclusive; · = not tested or not shown; [ ] = remark or other dose. Shown are actives, neighbours in structure and some others; about 11% of the full set was active somewhere. The call rests on the fitted dose curve; in most records, active means well fitted inhibition curve with a large enough effect; inconclusive means small, poorly fitted or top-dose-only effect; inactive means no such curve, though single readings can be large or run the other way.

SMILES	BAZ2B block	JMJD2A Tudor inh	L3MBTL1 inh	HP1b chromo inh	G9a inh
CNS(=O)(=O)c1cn(CC(=O)N(C)Cc2ccccc2)cc1S(=O)(=O)NC	–	–	·	–	–
CCc1ccc(NC(=O)COCc2cc(-c3ccc(F)cc3)on2)cc1	–	–	·	–	–
CCCc1nnc(NS(=O)(=O)c2ccc(OC)cc2)s1	–	–	–	–	45µM
CN(C)/C=C/c1c([N+](=O)[O-])c2ccc(O)cc2n1-c1ccccc1	35.5µM	?	–	–	·
CCC(C)Sc1cc(-c2nc3ccccn3c2NC2CCCCC2)ccc1OC (centres undefined)	?	79.4µM	–	–	–[2.33 µM]
COc1ccc(NC(=O)CN2C(=O)C3(SCC(=O)N3c3cccc(OC)c3)c3ccccc32)cc1 (centres undefined)	–	–	·	–	–
COc1ccc2c(-c3ccccc3)cc(N3CCOCC3)nc2c1	25.1µM	1.26µM	·	25.1µM	2.24µM
Nc1ccccc1Oc1ccc2ccccc2c1	–	–	–	–	–
CSc1nc(N2CCOCC2)c2ccccc2n1	–	–	–	–	–
C(=N\Nc1nc(-c2ccccc2)cs1)/c1cccs1	?	–	–	–	14µM
COc1ccccc1-c1sc2cc3c(cc2c1-c1ccc2c(c1)OCO2)OCO3	79µM	–	–	–	–[0.501 µM]
N#CC1=C(N)N2C(=C(C#N)C1c1cccc(Br)c1)Nc1ccccc12 (centres undefined)	–	–	–	–	10µM
CC1CCCCN1S(=O)(=O)c1ccc(C(=O)Nc2nnc(C3=COCCO3)o2)cc1 (centres undefined)	89.1µM	–	·	–	–
COc1cc(C(=O)NCc2nnc(SCC(=O)Nc3nccs3)o2)cc(OC)c1OC	45µM	?	?	–	–
Oc1ccc2ccccc2c1CNc1ccc(Br)cn1	–	–	–	–	·
CCCCN(C(=O)c1ccccc1F)c1c(N)n(CCC)c(=O)[nH]c1=O	–	79µM	·	–	–
Cc1cc(NS(=O)(=O)c2ccc3c(c2)CCC(=O)N3)ccc1Cl	·	–	·	·	·
Cn1ccc(=S)c2ccccc21	·	8.91µM	·	–	31.6µM
CC1CCN(CCNC(=O)c2ccc3c(=O)n(Cc4ccc(Cl)cc4)c(=S)[nH]c3c2)CC1	?	–	·	–	–
Cc1cccc(C(=O)n2c(=S)nc3cc(C)ccn32)c1	–	40µM	–	–	7.9µM
CC(C)(C)C1CCC(=NNC(=O)C(=O)NCc2cccnc2)CC1 (centres undefined)	?	–	–	–	?
Nc1cc(-c2ccccc2)nn1Cc1ccccc1	·	–	·	–	–
Cc1nc(NC(=O)c2ccccc2)sc1-c1csc(Nc2ccc(C(=O)O)cc2)n1	10µM	22.4µM	·	39.8µM	·
CCOC(=O)C1CCN(C(=O)CSc2ccccc2)CC1	–	50.1µM	·	?	–[12.7 µM]
CN(C)CCNc1nc2sc3c(c2c(=O)n1-c1ccccc1)CCCCC3	–	–	·	–	–
SMILES	BAZ2B block	JMJD2A Tudor inh	L3MBTL1 inh	HP1b chromo inh	G9a inh
COC(=O)c1sc(N2C(=O)c3oc4ccccc4c(=O)c3C2c2cccc(O)c2)nc1C (centres undefined)	–	–	·	–	–
COc1ccc(CN(CC2CCC(C(=O)O)CC2)C(=S)Nc2ccc(C)c(Cl)c2)cc1 (centres undefined)	–	–	·	–	?
C/C(=N\NC(=O)c1c(C)nc2ccccn12)c1ccccc1F	?	–	·	–	–
COc1ccc(OCCCC(=O)Nc2ccc(N3CCOCC3)cc2)cc1	–	–	–	–	?
N#Cc1ccc(C(=O)N2CCN(S(=O)(=O)c3ccc(Br)s3)CC2)cc1	–	–	?	–	?
CC(=O)Nc1ccc(NC(=O)Cc2sc(-c3cccnc3)nc2-c2ccc(C)cc2)cc1	–	–	–	–	44.7µM
Cc1ccc(C(=O)COC(=O)CCN2C(=O)C3C4CCC(C4)C3C2=O)cc1[N+](=O)[O-] (centres undefined)	–	–	·	–	–
COc1cc(Cl)c(C)cc1NC(=O)C1CCCN(c2ncnc3onc(-c4ccc(F)cc4)c23)C1 (centres undefined)	–	–	·	–	–
CCOC(=O)c1ccc2c(c1)nc(SCC(=O)c1cc3ccccc3o1)n2CC	–	–	·	–	79.4µM
O=C(CN1C=NS(=O)(=O)c2ccc(C(F)(F)F)cc21)Nc1cccc(C(F)(F)F)c1	–	–	·	–	–
CC1CCCN(CC(=O)Nc2ccc(S(=O)(=O)N3CCCC3)cc2)C1 (centres undefined)	–	–	·	–	–
Cc1ccc2cc3c(N)c(C(=O)N4CCOCC4)sc3nc2c1	–	–	–	–	28.2µM
CN(C(=O)CN1C(=O)/C(=C/c2ccccc2F)SC1=S)C1CCS(=O)(=O)C1 (centres undefined)	44.7µM	–	·	–	–
COc1ccc(-c2cc(C(=O)Nc3cccc(O)c3)on2)cc1OC	?	?	·	–	14µM
CCOC(=O)C1CCCN(c2cc(C)nc3c(-c4ccccc4OC)c(C)nn23)C1 (centres undefined)	–	–	·	–	–
COc1ccc(CCNC(=O)c2ccc3c(c2)CCN3S(=O)(=O)c2ccc(C)cc2)cc1	–	–	·	–	–
CCCCOc1ccc(CSc2n[nH]c(C)n2)cc1	–	–	–	–	28µM
Cc1cc(NC(=O)c2cncc(Br)c2)n(-c2ccccn2)n1	50µM	–	·	–	–
Cc1ccc(NC(=O)Cn2nc(C)c3nn(-c4ccc(Cl)cc4)c(C)c3c2=O)cc1C	–	–	·	–	–
Cc1cc(C(=O)Nc2nc3ccc(Cl)cc3s2)nn1C	–	25µM	–	–	–
CCc1ccc(-n2c(SCc3ccccc3C)nc3[nH]ncc3c2=O)cc1	?	?	·	–	–
CC(C)CN1CCC2(CC1)CCN(C(=O)c1cccc(F)c1)CC2	·	·	·	·	–[12.7 µM]
O=[N+]([O-])c1cccnc1SCc1ccccc1	32µM	14µM	·	35µM	45µM
Cc1noc(Cn2c(=O)c3ccccc3n(CC(=O)Nc3ccc(C(C)C)cc3)c2=O)n1	–	–	·	–	–
O=C(COc1ccccc1)NNC1=NS(=O)(=O)c2ccccc21	·	–	–	–	44.7µM
Cc1ccc(S(=O)(=O)N2CCC(C(=O)N3CCCC(C(F)(F)F)C3)CC2)cc1C (centres undefined)	–	–	–	–	–
COc1cc(NS(=O)(=O)c2ccc(N/C=C(\C=O)c3nc4ccccc4o3)cc2)nc(OC)n1	79µM	79µM	–	–	35µM
O=[n+]1ccn([O-])c2ccccc21	·	·	·	·	–[12.7 µM]
CSc1nsc(SC)c1C(N)=O	–	–	–	–	–
COc1ccccc1OCC(=O)N(Cc1ccco1)Cc1ccccc1F	–	?	·	–	–
